Growth inhibition data for ten molecules are collected here from PubChem BioAssay (NCI).

SMILES strings stand for the structures. The panel holds about 79,000 compounds, 15% with a hit somewhere; the sample as a whole holds those more often. Unmarked numbers belong to inactive results. Calls of active or inactive are those of the source. Rule as the data show it: active = growth inhibition above about 70%; inactive = the rest.

Assay [1] can be described thus: NCI Yeast Anticancer Drug Screen. Data for the rad50 strain (AID 155).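 Also: 0% = growth of vehicle-only cultures of the same strain.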 The following applies: S. cerevisiae rad50 strain growth inhibition, stronger effect = higher value. A digest of the protocol:
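Compounds were tested on a yeast strain with an engineered DNA damage repair alteration; the reported value is growth inhibition normalised to vehicle treatment.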

Assay [2] can be described thus: NCI Yeast Anticancer Drug Screen. Data for the mec2-1 strain (AID 157). The note with it: S. cerevisiae mec2-1 strain, stronger effect = higher value. The procedure, abridged:
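mec2-1 yeast strain, carrying an alteration in DNA damage repair or cell cycle control, was exposed to compounds; growth inhibition was measured relative to vehicle-treated controls.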

A short description of assay [3]: NCI Yeast Anticancer Drug Screen. Data for the sgs1 mgt1 strain (AID 161).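 Also: 0% = growth of cultures given vehicle only.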 The note with it: S. cerevisiae sgs1 mgt1 strain, stronger effect = higher value. A digest of the protocol:
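Yeast cells carrying a defined DNA-repair defect were exposed to test compounds. Growth inhibition was measured relative to vehicle-treated controls.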

Assay [4] in a line: NCI Yeast Anticancer Drug Screen. Data for the cln2 rad14 strain (AID 165).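 Also: 0% = growth equal to vehicle treated cultures.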 The note with it: S. cerevisiae cln2 rad14 strain, stronger effect = higher value. A digest of the protocol: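 Yeast carrying cln2 and rad14 alterations (cell cycle control and DNA damage repair) were exposed to compounds. Growth inhibition was measured against vehicle-treated controls.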
Assay [5] in a line: NCI Yeast Anticancer Drug Screen. Data for the bub3 strain (AID 167). The note with it: S. cerevisiae bub3 mutant strain, stronger effect = higher value. A digest of the protocol: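 Growth of a checkpoint-deficient yeast mutant is measured after compound exposure. Values represent inhibition relative to vehicle.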
Assay [6] in a line: NCI Yeast Anticancer Drug Screen. Data for the mlh1 rad18 strain (AID 175). The following applies: S. cerevisiae mlh1 rad18 strain growth inhibition, stronger effect = higher value. The procedure, abridged:
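Growth inhibition of the yeast strain was measured after compound exposure and expressed relative to vehicle-treated controls. The strain carries defined defects in DNA damage repair.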

[7] abbreviates: at 5.0 µM (retest, dose inferred, filed as 0.5).
[8] abbreviates: at 50.0 µM (retest, dose inferred, filed as 5.0).

For `N#CC(NNC(=O)c1ccccc1O)c1c(O)ccc2ccccc12` (stereo not given), the growth inhibition in assay [1] (setting [7]) is -4%; in assay [1] (setting [8]), 59%; in assay [1] (at 50.0 µM) it was 74.3% (active); in assay [2] (setting [7]), 22%; in assay [2] (setting [8]), 51%; in assay [2] (at 50.0 µM) it was 38.9%. Moreover, the growth inhibition in assay [3] (setting [7]) was -5%; in assay [3] (setting [8]) it was 50%; in assay [3] (at 50.0 µM), 61.9%; in assay [4] (setting [7]), 16%; in assay [4] (setting [8]), 62%; in assay [4] (at 50.0 µM), 41.4%. In addition, the growth inhibition in assay [5] (setting [7]) is 17%; in assay [5] (setting [8]) it was 79% (active); in assay [5] (at 50.0 µM), 56.1%; in assay [6] (setting [7]) it was 4%; in assay [6] (setting [8]), 82% (active); in assay [6] (at 50.0 µM), 51.5%.

For the molecule `O=C1CN(CCN2CCOCC2)CC(=O)N2Cc3ccccc3CN12`, the growth inhibition in assay [1] (setting [7]) is 12%; in assay [1] (setting [8]), 38%; in assay [1] (at 50.0 µM), 61.6%; in assay [2] (setting [7]) it was 7%; in assay [2] (setting [8]), 55%; in assay [2] (at 50.0 µM), 24.1%. The growth inhibition in assay [3] (setting [7]) is 27%; in assay [3] (setting [8]), 41%; in assay [3] (at 50.0 µM) it was 66.5%; in assay [4] (setting [7]), 3%; in assay [4] (setting [8]), 46%; in assay [4] (at 50.0 µM) it was 62.6%. Further, the growth inhibition in assay [5] (setting [7]) was 6%; in assay [5] (setting [8]), 35%; in assay [5] (at 50.0 µM), 68.5%; in assay [6] (setting [7]), 29%; in assay [6] (setting [8]) it was 64%; in assay [6] (at 50.0 µM) it was 44.2%.

As to `O=C(CN1CCCCC1)c1ccc(/C=C/c2ccc(Cl)cc2)cc1`, the growth inhibition in assay [1] (setting [7]) is 7%; in assay [1] (setting [8]), 98% (active); in assay [1] (at 50.0 µM) it was 98.6% (active); in assay [2] (setting [7]), 4%; in assay [2] (setting [8]), 99% (active); in assay [2] (at 50.0 µM), 98.4% (active). Moreover, the growth inhibition in assay [3] (setting [7]) was 12%; in assay [3] (setting [8]), 98% (active); in assay [3] (at 50.0 µM), 97.1% (active); in assay [4] (setting [7]), -20%; in assay [4] (setting [8]), 75% (active); in assay [4] (at 50.0 µM), 97.5% (active). Also, the growth inhibition in assay [5] (setting [7]) is -13%; in assay [5] (setting [8]), 99% (active); in assay [5] (at 50.0 µM), 96.8% (active); in assay [6] (setting [7]), 21%; in assay [6] (setting [8]), 99% (active); in assay [6] (at 50.0 µM) it was 98.1% (active).

Regarding `CCOCCOc1ccc(OCCOCC)cc1`, the growth inhibition in assay [1] (setting [7]) was -8%; in assay [1] (setting [8]), -13%; in assay [1] (at 50.0 µM), -1.9%; in assay [2] (setting [7]), -8%; in assay [2] (setting [8]), -13%; in assay [2] (at 50.0 µM), -1.7%. For the same molecule, the growth inhibition in assay [3] (setting [7]) is -66%; in assay [3] (setting [8]), -9%; in assay [3] (at 50.0 µM), -7%; in assay [4] (setting [7]), -4%; in assay [4] (setting [8]), -10%; in assay [4] (at 50.0 µM) it was 37.3%. For the same molecule, the growth inhibition in assay [5] (setting [7]) is -8%; in assay [5] (setting [8]), -4%; in assay [5] (at 50.0 µM), -2.95%; in assay [6] (setting [7]) it was 13%; in assay [6] (setting [8]) it was -15%; in assay [6] (at 50.0 µM), 0.4%.

For the molecule `O=C1C=CC(=C(c2ccccc2)c2ccc(O)cc2)C=C1`, the growth inhibition in assay [1] (setting [7]) was -5%; in assay [1] (setting [8]) it was 75% (active); in assay [1] (at 50.0 µM), 31.3%; in assay [2] (setting [7]) it was -8%; in assay [2] (setting [8]), 72% (active); in assay [2] (at 50.0 µM), 80.3% (active). The growth inhibition was -5% in assay [3] (setting [7]); -27% in assay [3] (setting [8]); 65.3% in assay [3] (at 50.0 µM); -7% in assay [4] (setting [7]); 76% (active) in assay [4] (setting [8]); 27.6% in assay [4] (at 50.0 µM). Also, the growth inhibition in assay [5] (setting [7]) was -8%; in assay [5] (setting [8]), 92% (active); in assay [5] (at 50.0 µM), 92.2% (active); in assay [6] (setting [7]), 2%; in assay [6] (setting [8]), 86% (active); in assay [6] (at 50.0 µM), 81% (active).

In the case of `O=C(NNc1ccccc1)c1ccc([N+](=O)[O-])cc1`, the growth inhibition in assay [1] (setting [7]) is 31%; in assay [1] (setting [8]) it was 95% (active); in assay [1] (at 50.0 µM), 99% (active); in assay [2] (setting [7]), 10%; in assay [2] (setting [8]), 96% (active); in assay [2] (at 50.0 µM) it was 99.2% (active). In addition, the growth inhibition in assay [3] (setting [7]) was 34%; in assay [3] (setting [8]), 97% (active); in assay [3] (at 50.0 µM) it was 99% (active); in assay [4] (setting [7]) it was 20%; in assay [4] (setting [8]), 96% (active); in assay [4] (at 50.0 µM) it was 92% (active). Moreover, the growth inhibition in assay [5] (setting [7]) is 25%; in assay [5] (setting [8]), 96% (active); in assay [5] (at 50.0 µM), 99.6% (active); in assay [6] (setting [7]) it was 32%; in assay [6] (setting [8]) it was 97% (active); in assay [6] (at 50.0 µM) it was 98.7% (active).

Regarding `Cn1c2c(c3nc(N)nc(N)c3c1=O)CCc1ccccc1-2`, the growth inhibition was 6% in assay [1] (setting [7]); 21% in assay [1] (setting [8]); 72.8% (active) in assay [1] (at 50.0 µM); 0% in assay [2] (setting [7]); 31% in assay [2] (setting [8]); 26.3% in assay [2] (at 50.0 µM). Moreover, the growth inhibition in assay [3] (setting [7]) was 8%; in assay [3] (setting [8]), 39%; in assay [3] (at 50.0 µM), 69.5%; in assay [4] (setting [7]), -2%; in assay [4] (setting [8]) it was 37%; in assay [4] (at 50.0 µM), 42.8%. For the same molecule, the growth inhibition is -1% in assay [5] (setting [7]); 39% in assay [5] (setting [8]); 68.5% in assay [5] (at 50.0 µM); 0% in assay [6] (setting [7]); 36% in assay [6] (setting [8]); 44.4% in assay [6] (at 50.0 µM).

In the case of `C[CH2][Sn]([CH2]C)([O]C(=O)c1ccccc1OC)[O][Sn]([CH2]C)([CH2]C)[O]C(=O)c1ccccc1OC`, the growth inhibition is 36% in assay [1] (setting [7]); 78% (active) in assay [1] (setting [8]); 51.6% in assay [1] (at 50.0 µM); 35% in assay [2] (setting [7]); 87% (active) in assay [2] (setting [8]); 41% in assay [2] (at 50.0 µM). For the same molecule, the growth inhibition is 33% in assay [3] (setting [7]); 83% (active) in assay [3] (setting [8]); 42.2% in assay [3] (at 50.0 µM); 20% in assay [4] (setting [7]); 62% in assay [4] (setting [8]); 20.8% in assay [4] (at 50.0 µM). The growth inhibition in assay [5] (setting [7]) is 35%; in assay [5] (setting [8]) it was 94% (active); in assay [5] (at 50.0 µM), 32.1%; in assay [6] (setting [7]), 38%; in assay [6] (setting [8]) it was 84% (active); in assay [6] (at 50.0 µM) it was 72.8% (active).

Turning to `O=C(O)CSc1cc2c3ccccc3sc2c2ccccc12`, the growth inhibition was 16% in assay [1] (setting [7]); 96% (active) in assay [1] (setting [8]); 96.3% (active) in assay [1] (at 50.0 µM); 14% in assay [2] (setting [7]); 97% (active) in assay [2] (setting [8]); 97.8% (active) in assay [2] (at 50.0 µM). For the same molecule, the growth inhibition was 11% in assay [3] (setting [7]); 97% (active) in assay [3] (setting [8]); 98.5% (active) in assay [3] (at 50.0 µM); 4% in assay [4] (setting [7]); 96% (active) in assay [4] (setting [8]); 93.8% (active) in assay [4] (at 50.0 µM). Also, the growth inhibition in assay [5] (setting [7]) is 8%; in assay [5] (setting [8]), 94% (active); in assay [5] (at 50.0 µM) it was 79.7% (active); in assay [6] (setting [7]) it was 12%; in assay [6] (setting [8]), 97% (active); in assay [6] (at 50.0 µM), 98.1% (active).

As for `Cc1ccc(O)c(C(C)c2ccccc2)c1` (stereo not given), the growth inhibition was 6% in assay [1] (setting [7]); 97% (active) in assay [1] (setting [8]); 99.2% (active) in assay [1] (at 50.0 µM); -20% in assay [2] (setting [7]); 99% (active) in assay [2] (setting [8]); 99.6% (active) in assay [2] (at 50.0 µM). The growth inhibition in assay [3] (setting [7]) is -3%; in assay [3] (setting [8]) it was 97% (active); in assay [3] (at 50.0 µM), 98.8% (active); in assay [4] (setting [7]), -8%; in assay [4] (setting [8]), 96% (active); in assay [4] (at 50.0 µM), 98.8% (active). In addition, the growth inhibition in assay [5] (setting [7]) was 21%; in assay [5] (setting [8]), 98% (active); in assay [5] (at 50.0 µM), 98.8% (active); in assay [6] (setting [7]), 2%; in assay [6] (setting [8]), 98% (active); in assay [6] (at 50.0 µM) it was 99.1% (active).
